# Measurements published in PubChem BioAssay (Tox21).
# A number with no mark means an inactive call. Results filed as inconclusive are left out. Where a call stands in place of a potency, no number is given. The source made the active and inactive calls. The call rests on the fitted dose curve; in most records, active means well fitted curve in the direction sought with a large enough effect in the repeat runs; inconclusive means weak or mixed curves; inactive means no such curve, though single readings can be large; an effect the other way counts as inactive or inconclusive. Where a SMILES comes first, the peptide text is derived from it. [ ]: non-standard residue; d: D form. pGlu = O=C1CC[C@@H](C(=O)O)N1
# Legend:
# [1] = Caspase-3/7 induction in HepG2 cells by small molecules, qHTS assay (AID 1346978); further: nearly all actives have a fitted effect of over 15% in size
# Summary of the method: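 Wild-type HepG2 cells (2,000/well) were settled 5 h at 37 C, 5% CO2, then exposed to compounds in DMSO for 17 h. Caspase-3/7 activity was read by luminescence 30 min after adding Caspase-Glo 3/7 reagent at room temperature.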
# [2] = Caspase-3/7 induction in CHO-K1 cells by small molecules, qHTS cell viability counter screen (AID 1346979); further: nearly all actives have a fitted effect of over 35% in size
# Summary of the method: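 Wild-type CHO-K1 cells were seeded at 1,500 per well, rested 5hr at 37 C, then exposed to compounds in DMSO. After 16hr, CellTiter-Fluor reagent was added and fluorescence read 1hr later as the viability measure.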
# [3] = Caspase-3/7 induction in CHO-K1 cells by small molecules, qHTS assay (AID 1346980); further: nearly all actives have a fitted effect of over 15% in size
# Summary of the method: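 Wild-type cells were seeded at 1,500 per well and settled 5 hr at 37 C, 5% CO2, then exposed to DMSO-dissolved compounds for 17 hr. Caspase-Glo 3/7 reagent was added, and luminescence was read after 30min at room temperature.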
# [4] = Caspase-3/7 induction in HepG2 cells by small molecules, qHTS cell viability counter screen (AID 1346981); further: series mostly up to about 92 µM; nearly all actives have a fitted effect of over 30% in size
# Summary of the method: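 Wild-type HepG2 cells, 2,000/well, settled 5 hr at 37 C, 5% CO2 before compound addition. Viability read by CellTiter-Fluor fluorescence, reagent added after 16 hr compound exposure, then 1 hr at 37C, in the same wells as the caspase read.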
# [5] = target: Nuclear receptor subfamily 1 group I member 2 (Homo sapiens) (UniProt O75469); assay: Human pregnane X receptor (PXR) small molecule agonists, qHTS assay (AID 1346982); further: nearly all actives have a fitted effect of over 35% in size; further: potency means the concentration at half of the fitted maximal effect
# Summary of the method: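 PXR-Luc HepG2 reporter cells (CYP3A4-driven luciferase) in 5% charcoal-stripped FBS medium, plated 5 h before compound addition, then treated 24 h at 37C. Luciferase read by ONE-Glo luminescence after 30 min at room temperature.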
# [6] = target: Cytochrome P450 2D6 (Homo sapiens) (UniProt P10635); assay: Cytochrome P450 Family 2 Subfamily D Member 6 (CYP2D6) small molecule antagonists: luciferase reporter qHTS assay (AID 1671196); further: nearly all actives have a fitted effect of over 50% in size; further: potency means the concentration at half of the fitted maximal effect; on activity change, negative = inhibition: series mostly up to about 120 µM
# Summary of the method: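 Cell-free P450-Glo system: CYP2D6 with proluciferin substrate was pre-incubated with compound for 10 min, then reacted with NADPH regeneration for 1 h at room temperature. Luciferin product was detected after 20 min, and data were reported as relative luminescence units.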
# [7] = target: Cytochrome P450 2C19 (Homo sapiens) (UniProt P33261); assay: Cytochrome P450 Family 2 Subfamily C Member 19 (CYP2C19) small molecule antagonists: luciferase reporter qHTS assay (AID 1671197); further: nearly all actives have a fitted effect of over 65% in size; further: potency means the concentration at half of the fitted maximal effect; on activity change, negative = inhibition: series mostly up to about 120 µM
# Summary of the method: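 Light output is proportional to CYP2C19 activity: proluciferin substrate is converted to luciferin, then detected by a luciferin detection reagent that also stops the 1 h, 37C NADPH-driven reaction. Ketoconazole serves as positive control.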
# [8] = target: Nuclear receptor subfamily 1 group I member 2 (Rattus norvegicus) (UniProt Q9R1A7); assay: Rat pregnane X receptor (rPXR) activation by small molecules, qHTS assay (AID 1346983); conditions: rPXR luciferase reporter cells, One-Glo luminescence, 24 h; max activation: stronger effect = higher value; further: nearly all actives have a fitted effect of over 20% in size
# Summary of the method: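 Cell-based rPXR luciferase reporter assay, 2,000 cells per well, rested 5hr at 37 C before compound addition in DMSO, then 24 hr at 37 C. One-Glo reagent was added and luminescence read after 30 min at room temperature.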
# [9] = target: Nuclear receptor subfamily 1 group I member 2 (Homo sapiens) (UniProt O75469); assay: CYP3A4 induction through human pregnane X receptor (PXR) by small molecules, qHTS assay (AID 1346984); further: nearly all actives have a fitted effect of over 40% in size
# Summary of the method: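 DPX-2 HepG2 cells carrying a PXR response element and CYP3A4-promoter luciferase construct, treated with compounds 24 hr at 37C. Then P450-Glo CYP3A4 Luciferin-IPA substrate (3uM final) for 3 hr at 37C, One-Glo added, luminescence read.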
# [10] = target: Nuclear receptor subfamily 1 group I member 2 (Homo sapiens) (UniProt O75469); assay: Human pregnane X receptor (PXR) activation by small molecules, qHTS assay (AID 1346985); further: nearly all actives have a fitted effect of over 40% in size
# Summary of the method: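 DPX-2 cells (HepG2 co-transfected with a PXR response element and a CYP3A4-promoter luciferase construct) were seeded at 2,000 per well, rested 5 hr at 37C, then exposed to DMSO-dissolved compounds for 24 hr. Activation was read as luciferase luminescence.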
# Nuclear receptor subfamily 1 group I member 2 (Rattus norvegicus), sequence (Q9R1A7 whole entry, looked up): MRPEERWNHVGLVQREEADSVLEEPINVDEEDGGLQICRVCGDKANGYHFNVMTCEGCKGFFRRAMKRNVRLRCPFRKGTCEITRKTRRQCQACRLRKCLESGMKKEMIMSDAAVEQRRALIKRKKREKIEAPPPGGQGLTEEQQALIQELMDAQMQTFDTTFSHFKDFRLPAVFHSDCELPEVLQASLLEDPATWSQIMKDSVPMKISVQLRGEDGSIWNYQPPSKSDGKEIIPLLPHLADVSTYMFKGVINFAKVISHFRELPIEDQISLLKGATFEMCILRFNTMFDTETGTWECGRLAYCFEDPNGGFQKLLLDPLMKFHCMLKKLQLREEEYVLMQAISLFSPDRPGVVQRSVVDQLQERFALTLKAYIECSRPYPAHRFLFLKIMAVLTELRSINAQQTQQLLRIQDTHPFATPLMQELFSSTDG
# Cytochrome P450 2C19 (Homo sapiens), sequence (P33261 whole entry, looked up): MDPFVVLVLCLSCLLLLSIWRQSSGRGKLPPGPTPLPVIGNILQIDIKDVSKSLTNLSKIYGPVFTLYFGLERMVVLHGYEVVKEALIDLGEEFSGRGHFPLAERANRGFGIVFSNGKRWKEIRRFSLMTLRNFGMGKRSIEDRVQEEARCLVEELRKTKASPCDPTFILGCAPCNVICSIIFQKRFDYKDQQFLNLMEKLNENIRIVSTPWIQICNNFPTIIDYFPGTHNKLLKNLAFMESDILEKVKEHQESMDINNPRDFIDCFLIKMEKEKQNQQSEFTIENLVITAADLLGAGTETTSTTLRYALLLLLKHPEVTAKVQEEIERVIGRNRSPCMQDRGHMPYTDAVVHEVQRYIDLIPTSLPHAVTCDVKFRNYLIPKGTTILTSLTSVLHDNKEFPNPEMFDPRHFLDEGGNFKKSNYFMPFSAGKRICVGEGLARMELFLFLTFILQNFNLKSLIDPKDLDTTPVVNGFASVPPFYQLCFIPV
# Nuclear receptor subfamily 1 group I member 2 (Homo sapiens), sequence (O75469 whole entry, looked up): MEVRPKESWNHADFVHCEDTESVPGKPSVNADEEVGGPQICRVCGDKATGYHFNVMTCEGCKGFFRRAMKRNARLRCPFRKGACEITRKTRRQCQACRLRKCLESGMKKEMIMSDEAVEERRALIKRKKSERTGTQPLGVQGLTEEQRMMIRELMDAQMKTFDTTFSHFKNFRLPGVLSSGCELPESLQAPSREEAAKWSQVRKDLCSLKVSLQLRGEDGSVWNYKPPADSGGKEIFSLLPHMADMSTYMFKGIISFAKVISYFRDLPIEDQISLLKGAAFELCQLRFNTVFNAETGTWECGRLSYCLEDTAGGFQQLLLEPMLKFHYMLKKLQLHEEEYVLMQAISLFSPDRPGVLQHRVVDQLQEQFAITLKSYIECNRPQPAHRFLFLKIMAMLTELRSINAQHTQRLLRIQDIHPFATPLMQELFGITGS
# Cytochrome P450 2D6 (Homo sapiens), sequence (P10635 whole entry, looked up): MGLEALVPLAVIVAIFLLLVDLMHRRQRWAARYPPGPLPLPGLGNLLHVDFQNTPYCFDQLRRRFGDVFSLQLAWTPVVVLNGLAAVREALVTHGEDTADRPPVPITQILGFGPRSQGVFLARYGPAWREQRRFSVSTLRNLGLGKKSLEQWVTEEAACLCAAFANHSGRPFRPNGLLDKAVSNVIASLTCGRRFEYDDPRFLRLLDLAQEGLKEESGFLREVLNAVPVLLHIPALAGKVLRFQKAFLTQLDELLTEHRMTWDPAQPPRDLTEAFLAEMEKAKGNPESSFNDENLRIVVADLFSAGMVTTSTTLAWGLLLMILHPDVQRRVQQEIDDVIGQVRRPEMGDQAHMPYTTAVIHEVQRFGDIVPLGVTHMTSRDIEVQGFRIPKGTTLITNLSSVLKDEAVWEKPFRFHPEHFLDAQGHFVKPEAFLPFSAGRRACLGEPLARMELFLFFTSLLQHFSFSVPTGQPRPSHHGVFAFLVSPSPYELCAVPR
compound,measurement,setting,value
O=S(=O)(O)c1cccc(S(=O)(=O)O)c1,outcome,[1],inactive
same,Potency,[2],inactive
same,outcome,[3],inactive
same,Potency,[4],inactive
same,Potency,[5],inactive
same,Potency,[6],inactive
same,Potency,[7],inactive
O=C(CO)[C@@H](O)[C@H](O)[C@@H](O)CO,outcome,[1],inactive
same,Potency,[2],inactive
same,outcome,[3],inactive
same,Potency,[4],inactive
same,Potency,[5],inactive
same,Potency,[6],inactive
same,Potency,[7],inactive
CCNC(=O)[C@@H]1CCCN1C(=O)[C@H](CCCN=C(N)N)NC(=O)[C@H](CC(C)C)NC(=O)CNC(=O)[C@H](Cc1ccc(O)cc1)NC(=O)[C@H](CO)NC(=O)[C@H](Cc1c[nH]c2ccccc12)NC(=O)[C@H](Cc1cnc[nH]1)NC(=O)[C@@H]1CCC(=O)N1 ([pGlu]HWSYGLRP-NHEt),outcome,[1],inactive
same,Potency,[2],inactive
same,outcome,[3],inactive
same,Potency,[4],inactive
same,Potency,[5],inactive
same,Potency,[6],inactive
same,Potency,[7],inactive
CC(=O)C1CCCCC1=O (stereo not drawn),outcome,[1],inactive
same,Potency,[2],inactive
same,outcome,[3],inactive
same,Potency,[4],inactive
same,Potency,[5],inactive
same,Potency,[6],inactive
CCOC(=O)C(=O)CCCCCCl,outcome,[1],inactive
same,Potency,[2],inactive
same,outcome,[3],inactive
same,Potency,[4],inactive
same,Potency,[5],inactive
same,Potency,[6],38.9 µM (active)
same,Potency,[7],17.4 µM (active)
O=C(c1ccccc1)C1(O)CCCCC1,outcome,[1],inactive
same,Potency,[2],inactive
same,outcome,[3],inactive
same,Potency,[4],inactive
same,Potency,[5],inactive
same,Potency,[6],inactive
same,Potency,[7],11.2 µM (active)
CC(COc1ccccc1)NN (stereo not drawn),outcome,[1],inactive
same,Potency,[2],inactive
same,outcome,[3],inactive
same,Potency,[4],inactive
same,Potency,[5],inactive
same,Potency,[6],inactive
same,Potency,[7],inactive
CC1CCC(CO)CC1 (stereo not drawn),outcome,[1],inactive
same,Potency,[2],inactive
same,outcome,[3],inactive
same,Potency,[4],inactive
same,Potency,[5],inactive
same,Potency,[6],inactive
same,Potency,[7],inactive
NC(CCC(=O)O)C(=O)O (stereo not drawn),outcome,[1],inactive
same,Potency,[2],inactive
same,outcome,[3],inactive
same,Potency,[4],inactive
same,Potency,[5],inactive
same,Potency,[6],31 µM (active)
same,Potency,[7],inactive
COc1ccccc1OCC1CNC(=O)O1 (stereo not drawn),outcome,[1],inactive
same,Potency,[2],inactive
same,outcome,[3],inactive
same,Potency,[4],inactive
same,Potency,[5],inactive
same,Potency,[6],inactive
same,Potency,[7],inactive
C=COCC1CCC(COC=C)CC1 (stereo not drawn),outcome,[1],inactive
same,Potency,[2],inactive
same,outcome,[3],inactive
same,Potency,[4],inactive
same,Potency,[5],inactive
same,Potency,[6],inactive
O=S(=O)(O)c1cc(O)c(O)c(S(=O)(=O)O)c1,outcome,[1],inactive
same,Potency,[2],inactive
same,outcome,[3],inactive
same,Potency,[4],inactive
same,Potency,[5],inactive
same,Potency,[6],inactive
CCCCCCCCN1CCCC1=O,outcome,[1],inactive
same,Potency,[2],inactive
same,outcome,[3],inactive
same,Potency,[4],inactive
same,Potency,[5],24.3 µM (active)
same,Potency,[6],inactive
same,Potency,[7],10 µM (active)
CCOC(=O)C1=NOC(c2ccccc2)(c2ccccc2)C1,outcome,[1],inactive
same,Potency,[2],inactive
same,outcome,[3],inactive
same,Potency,[4],inactive
same,Potency,[5],68.6 µM (active)
same,Potency,[6],inactive
same,Potency,[7],20 µM (active)
CC(C)(C)c1ccc(-c2ccc(C(C)(C)C)cc2)cc1,outcome,[1],inactive
same,Potency,[2],inactive
same,outcome,[3],inactive
same,Potency,[4],inactive
same,Potency,[5],inactive
same,Potency,[6],inactive
same,Potency,[7],inactive
CC(CO)(CO)[N+](=O)[O-],outcome,[1],inactive
same,Potency,[2],inactive
same,outcome,[3],inactive
same,Potency,[4],inactive
same,Potency,[5],inactive
same,Potency,[6],inactive
same,Potency,[7],inactive
CCCO[Si](OCCC)(OCCC)OCCC,outcome,[1],inactive
same,Potency,[2],inactive
same,outcome,[3],inactive
same,Potency,[4],inactive
same,Potency,[5],inactive
same,Potency,[6],inactive
same,Potency,[7],inactive
CCCOC(=O)CC,outcome,[1],inactive
same,Potency,[2],inactive
same,outcome,[3],inactive
same,Potency,[4],inactive
same,Potency,[5],inactive
same,Potency,[6],inactive
same,Potency,[7],inactive
CC(=O)c1cnccn1,outcome,[1],inactive
same,Potency,[2],inactive
same,outcome,[3],inactive
same,Potency,[4],inactive
same,Potency,[5],inactive
same,Potency,[6],inactive
Cc1cc(C)c(N=Nc2c(O)c(S(=O)(=O)O)cc3cc(S(=O)(=O)O)ccc23)cc1C,caspase activation,[1],-0.299% [at 8.39 µM]
same,"activity change, negative = cytotoxicity",[2],-8.22% [at 8.39 µM]
same,caspase-3/7 activation,[3],-0.604% [at 8.39 µM]
same,"activity change, negative = cytotoxicity",[4],-13.8% [at 8.39 µM]
same,activation,[5],-9.92% [at 8.39 µM]
same,"activity change, negative = inhibition",[6],-11.1% [at 10.5 µM]
same,"activity change, negative = inhibition",[7],9.38% [at 10.5 µM]
CC(C)(CCC(=O)O)C(=O)O,outcome,[1],inactive
same,Potency,[2],inactive
same,outcome,[3],inactive
same,Potency,[4],inactive
same,Potency,[5],inactive
same,Potency,[6],inactive
same,Potency,[7],inactive
CC1=CCC(O)(C(C)C)CC1 (stereo not drawn),outcome,[1],inactive
same,Potency,[2],inactive
same,outcome,[3],inactive
same,Potency,[4],inactive
same,Potency,[5],inactive
same,Potency,[6],inactive
same,Potency,[7],inactive
O=C(O)CCSCCC(=O)O,outcome,[1],inactive
same,Potency,[2],inactive
same,outcome,[3],inactive
same,Potency,[4],inactive
same,Potency,[5],inactive
same,Potency,[6],inactive
same,Potency,[7],inactive
CN1CCN(c2cc3c(nn2)Oc2ccccc2N3C)CC1,caspase activation,[1],-12.1% [at 19 µM]
same,"activity change, negative = cytotoxicity",[2],3.04% [at 19 µM]
same,caspase-3/7 activation,[3],-3.65% [at 19 µM]
same,"activity change, negative = cytotoxicity",[4],-0.441% [at 19 µM]
same,max activation,[8],8.97%
same,Potency,[9],inactive
same,Potency,[10],inactive
same,Potency,[7],inactive
[O-][n+]1cccc(CO)c1,outcome,[1],inactive
same,Potency,[2],inactive
same,outcome,[3],inactive
same,Potency,[4],inactive
same,max activation,[8],-1.15%
same,Potency,[9],inactive
same,Potency,[10],inactive
same,Potency,[6],inactive
same,Potency,[7],inactive
CCOC(=O)CCC(=O)OCC,outcome,[1],inactive
same,Potency,[2],inactive
same,outcome,[3],inactive
same,Potency,[4],inactive
same,Potency,[5],inactive
same,Potency,[6],inactive
same,Potency,[7],inactive
CCCCCCCCCCOc1cc2c(=O)c(C(=O)OCC)c[nH]c2cc1OCC,caspase activation,[1],0.159% [at 8.39 µM]
same,"activity change, negative = cytotoxicity",[2],0.813% [at 8.39 µM]
same,caspase-3/7 activation,[3],1.97% [at 8.39 µM]
same,"activity change, negative = cytotoxicity",[4],2.55% [at 8.39 µM]
same,max activation,[8],-1.23%
same,Potency,[9],inactive
same,Potency,[10],inactive
same,"activity change, negative = inhibition",[6],-50% [at 10.5 µM]
same,"activity change, negative = inhibition",[7],52.8% [at 10.5 µM]
CC(N)C12CC3CC(CC(C3)C1)C2 (stereo not drawn),outcome,[1],inactive
same,Potency,[2],inactive
same,outcome,[3],inactive
same,Potency,[4],inactive
same,max activation,[8],8.41%
same,Potency,[9],inactive
same,Potency,[10],inactive
same,Potency,[7],inactive
